The viability is a read-out of living cells in per cent, often relative to untreated cells. By inhibition is commonly meant the change of the read-out against control, counted positive when it falls.

Experiment [1] in a line: reducers of endogenous Her2 protein level, primary screen, SKBR3 breast tumor cells, AlphaScreen, ATP viability (AID 461;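 active = Her2 level under about 52% in both replicate screens, with viability over 70% of control, limit read from the data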;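 as to Her2 level: lower value means less Her2 protein in the cells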;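 as to viability: percent of carrier control wells set as 100% viability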). Conditions: 18-24 h, measured here: SKBR3 viability, ATP luminescence, at 10 µM. (In general: Bead proximity is the source of the signal in Alpha formats.)
The target of experiment [2] is Receptor tyrosine-protein kinase erbB-2 (Homo sapiens) (UniProt P04626). Described as above. Conditions: 18-24 h, at 10 µM, stronger effect = lower value.
Sequence of Receptor tyrosine-protein kinase erbB-2 (Homo sapiens) (P04626 whole entry, looked up): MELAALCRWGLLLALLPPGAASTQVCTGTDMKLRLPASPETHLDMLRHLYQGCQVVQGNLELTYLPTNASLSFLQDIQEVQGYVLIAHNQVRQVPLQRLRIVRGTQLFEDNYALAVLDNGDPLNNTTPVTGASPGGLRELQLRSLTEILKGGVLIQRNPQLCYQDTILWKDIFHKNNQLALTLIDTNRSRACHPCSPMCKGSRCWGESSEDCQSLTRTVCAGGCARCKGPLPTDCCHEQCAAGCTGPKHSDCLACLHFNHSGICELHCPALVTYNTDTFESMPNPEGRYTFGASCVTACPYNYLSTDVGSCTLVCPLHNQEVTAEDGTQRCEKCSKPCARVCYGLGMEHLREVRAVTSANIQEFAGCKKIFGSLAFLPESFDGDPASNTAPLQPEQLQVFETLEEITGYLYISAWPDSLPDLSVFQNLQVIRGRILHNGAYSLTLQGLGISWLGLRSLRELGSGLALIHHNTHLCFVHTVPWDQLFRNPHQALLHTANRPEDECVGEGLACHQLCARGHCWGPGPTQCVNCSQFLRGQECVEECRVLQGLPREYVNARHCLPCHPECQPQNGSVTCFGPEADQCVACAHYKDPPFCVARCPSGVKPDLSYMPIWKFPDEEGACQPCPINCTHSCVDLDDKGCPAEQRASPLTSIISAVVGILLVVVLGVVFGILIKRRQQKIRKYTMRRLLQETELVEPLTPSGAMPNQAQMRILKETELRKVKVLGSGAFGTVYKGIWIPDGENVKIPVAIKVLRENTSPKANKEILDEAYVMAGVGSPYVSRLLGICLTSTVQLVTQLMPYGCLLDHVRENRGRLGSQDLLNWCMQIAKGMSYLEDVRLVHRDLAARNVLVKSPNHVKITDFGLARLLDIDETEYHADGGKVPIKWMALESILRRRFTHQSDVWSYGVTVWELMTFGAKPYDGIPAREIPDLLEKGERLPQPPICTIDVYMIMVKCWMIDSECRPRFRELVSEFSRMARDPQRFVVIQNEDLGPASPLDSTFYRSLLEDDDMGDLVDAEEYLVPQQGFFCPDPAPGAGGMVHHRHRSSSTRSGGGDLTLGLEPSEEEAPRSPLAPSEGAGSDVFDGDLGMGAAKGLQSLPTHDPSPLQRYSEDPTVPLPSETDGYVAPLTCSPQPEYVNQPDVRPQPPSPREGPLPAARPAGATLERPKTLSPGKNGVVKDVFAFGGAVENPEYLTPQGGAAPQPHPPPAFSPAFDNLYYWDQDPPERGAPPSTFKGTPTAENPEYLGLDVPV
Experiment [3] can be described thus: SK-BR-3 cell growth inhibitors, pilot screen, 24 h, human (AID 572;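 active = viability at or below 10% of carrier control in both of two separate runs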;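 also: compound exposure lasted between 18 and 24 h rather than exactly 24 h; 100% = carrier-treated control wells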). Conditions: SK-BR-3 viability, CellTiter-Glo luminescence, at 10 µM, stronger effect = lower value. (In general: ATP-based viability assays read luminescence as a measure of living cells.)
Experiment [4] can be described thus: HUVEC growth inhibition – cell-based, human, primary screen (AID 575;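 active = viability at or below 30% in both replicate assays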;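 also: 100% = median of untreated cell wells with 0.1% DMSO on each plate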). Conditions: HUVEC proliferation, CellTiter-Glo luminescence, 72 h; at 10 µM; stronger effect = lower value.
Experiment [5] can be described thus: growth inhibitors of H69AR lung tumor, primary screen, human, duplicate replicates (AID 580;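 active = viability at or under a set limit in both replicates, limit being median viability minus 3 SD, cut at about 48% in these data, passing the limit was not always enough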;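 also: 100% = mean luminescence of untreated wells and 0% = no signal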). As to conditions: H69AR lung tumor cells viability, ATP luminescence, 72 h; at 10 µM; stronger effect = lower value.
The nature of experiment [6]: reversal of MRP1-mediated doxorubicin resistance, pilot screen, H69AR cells, doxorubicin co-treatment (AID 601). As to conditions: CellTiter-Glo, 72 h, at 10 µM; for differential viability (reversal): stronger effect = higher value.
Experiment [7] is described as follows: 384-well plate pilot, post-Golgi transport modulator project, inhibition of yeast transport mutant growth (AID 636; in the data active = inhibition above about 31%). As to conditions: absorbance 615 nm, about 18 h, stronger effect = higher value.
The nature of experiment [8]: growth suppression of yeast trafficking mutant, preliminary HTS, modulators of trafficking downstream of Golgi apparatus project, 1536-format plate, OD 615 nm (AID 637; in the data active = inhibition above about 30%). Conditions: yeast transport mutant growth, absorbance 615 nm, 18 h; stronger effect = higher value.
The nature of experiment [9]: OD615 S. cerevisiae growth inhibition, permissive medium, pilot counter-assay, permissive growth control for S. cerevisiae lifespan shortening project (AID 705;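 active = growth inhibition above 25% in both replicates, a cutoff set 3 SD above the mean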). As to conditions: OD615, 24 h, at 10 µM, stronger effect = higher value.
Experiment [10] in a line: Restrictive medium S. cerevisiae growth inhibition, OD615, pilot screen of yeast lifespan reduction project, restrictive growth control (AID 706;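 active = growth inhibition above a set limit, 3 SD over mean compound inhibition, in both replicates, cut at about 43% in these data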;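 also: modified DeaD lifespan yeast strain shifted to restrictive glucose medium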). Conditions: OD615, 48 h, at 10 µM, stronger effect = higher value.
The nature of experiment [11]: viability gain of MRP-1-high H69AR cells under doxorubicin, pilot screen, MRP-1 activator project, CellTiter-Glo, duplicate (AID 807;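 active = viability increase at or above a cutoff of the median across tested compounds plus 3 SD, cut at about 8.5% in these data, passing the limit was not always enough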;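 also: compound pretreatment 18-22 h then 72 h combined with doxorubicin; 0% = doxorubicin alone and 100% = vehicle without doxorubicin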). Conditions: H69AR viability with doxorubicin, CellTiter-Glo luminescence; at 10 µM; stronger effect = higher value.
Experiment [12] can be described thus: growth suppression of beta-catenin knockout HCT116, pilot screen, human colon tumor cells (AID 823;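 active = cell viability at or below a set limit in both duplicate runs, the limit being the all-compound median minus 4 SD, cut at about 23% in these data, passing the limit was not always enough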;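 also: 0% = wells killed by 20 µM Hyamine and 100% = untreated DMSO cell wells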). As to conditions: CellTiter-Glo, 60 h, at 10 µM, stronger effect = lower value.
Experiment [13] in a line: growth suppression of PTEN-deleted HCT116, pilot screen, cell-based, HCT116 clonal line, CellTiter-Glo (AID 824;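 active = viability at or below 27.92% in each of two runs, the all-compound median minus 4 SD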;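 also: 0% = 20 µM Hyamine control and 100% = vehicle cell control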). Conditions: 60 h, at 10 µM, stronger effect = lower value.
Experiment [14] can be described thus: inhibitors of the yeast RAM network, pilot screen, dse1pr::URA3 reporter, 5-FOA selection (AID 869;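 active = inhibition over a set limit, the all-compound mean plus 3 SD, in both replicate runs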;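 also: 0% = DMSO wells with no growth and 100% = 10 µM 1-NA-PP1 with full growth; RAM network block rescues cells from 5-FOA so hits raise OD615 growth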). Conditions: S. cerevisiae dse1pr::URA3 5-FOA growth, OD615, 2 d; at 10 µM; stronger effect = higher value; strain carries analog-sensitive mutant Cbk1 kinase.
Experiment [15] in a line: RAM signaling pathway blockade in yeast – S. cerevisiae, Pdr1DBD-CYC8 efflux-inhibited sensitized strain, primary screen (AID 1298;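 active = RAM network inhibition above 8.4% in each of two replicates, 3 SD over the compound average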;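 also: 0% = DMSO untreated cells without growth and 100% = 10 µM 1-NA-PP1 full growth; higher means more yeast growth rescued from 5-FOA killing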). Conditions: S. cerevisiae cbk1-as DSE1-URA3 strain, 5-FOA growth OD615, 2 d; at 50 µM; stronger effect = higher value.
Where [16] appears, read: H69AR cells + 2 uM doxorubicin, measured here: viability with 2 uM doxorubicin, stronger effect = lower value.
Setting [17] is: H69AR cells, compound alone cytotoxicity.

Records with an inconclusive call do not appear. Activity calls are given as the source filed them.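 The calls were made as follows, unless noted: active = viability loss from added drug above about 55%, and viability with drug at most 40%, in both replicates (limit read from the data, passing the limit was not always enough); inconclusive = both conditions met in only one replicate; inactive = neither replicate meets both conditions.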

Take `CC1(C)CC(=O)C(C=NCCO)=C(O)C1`: the viability is 100% in experiment [1]; 100% (inactive) in experiment [3]; 113% (inactive) in experiment [4]; 91.2% (inactive) in experiment [5]; 88.9% in [6] (setting [16]); 91.2% in [6] (setting [17]). Also, the viability in experiment [12] was 102% (inactive); in experiment [13], 101% (inactive). Besides, the Her2 level in [2] was 97.5% (inactive). Also, the differential viability (reversal) in experiment [6] (H69AR cells + 2 uM doxorubicin) is 2.35% (inactive). The inhibition was -6.08% (inactive) in [7], 5.83% (inactive) in experiment [8] and 1.19% (inactive) in [14]. For the same molecule, the figures for the growth inhibition in experiment [9] and in [10] were 5.08% (inactive) and -3.12% (inactive), respectively. Moreover, the viability increase in experiment [11] was 1.5% (inactive). Further, in [15], the RAM network inhibition was 2.26% (inactive).

As to `CCOC(=O)N1CCC(Nc2ncnc3c2cnn3-c2ccc(C)cc2C)CC1`, the viability in [1] is 86%; in experiment [3] it was 86% (inactive); in experiment [4], 83.4% (inactive); in [5] it was 72.7% (inactive); in experiment [6] (setting [16]), 30.2%; in [6] (setting [17]), 72.7%. The viability in experiment [12] is 70.2% (inactive); in [13] it was 67.4% (inactive). The Her2 level in experiment [2] was 78.5% (inactive). The differential viability (reversal) in experiment [6] (H69AR cells + 2 uM doxorubicin) is 42.5% (inactive). Moreover, the results for the inhibition in [7], in experiment [8] and in [14] were -4% (inactive), 1.5% (inactive) and 0.78% (inactive), respectively. Also, the values for the growth inhibition in experiment [9] and in [10] were 5.81% (inactive) and -2.8% (inactive), respectively. In addition, the viability increase in [11] is -6.54% (inactive). Besides, in [15], the RAM network inhibition was 1.71% (inactive).

Consider `O=c1oc2ccccc2cc1NCc1ccccc1O`, for which the viability in experiment [1] is 90.5%; in [3], 90.5% (inactive); in experiment [4] it was 79.2% (inactive); in experiment [5] it was 73.9% (inactive); in [6] (setting [16]), 87.4%; in experiment [6] (setting [17]) it was 73.9%. Also, the values for the viability in experiment [12] and in experiment [13] were 91.2% (inactive) and 91.1% (inactive), respectively. In experiment [2], the Her2 level was 82% (inactive). The differential viability (reversal) in experiment [6] (H69AR cells + 2 uM doxorubicin) was -13.5% (inactive). The inhibition was -2.56% (inactive) in [7], -0.5% (inactive) in experiment [8] and 1.91% (inactive) in experiment [14]. The growth inhibition in experiment [9] is -12.5% (inactive); in experiment [10] it was -15.2% (inactive). Moreover, the viability increase in experiment [11] is -6.51% (inactive). Moreover, the RAM network inhibition in experiment [15] was 1.22% (inactive).

Consider `CC1CCN(C(=O)CSc2nc3c(cnn3-c3ccccc3)c(=O)[nH]2)CC1`, for which the viability is 82.5% in experiment [1]; 82.5% (inactive) in experiment [3]; 72.1% (inactive) in experiment [4]; 72% (inactive) in experiment [5]; 64.4% in experiment [6] (setting [16]); 72% in experiment [6] (setting [17]). In addition, the viability is 98.3% (inactive) in experiment [12] and 91.1% (inactive) in [13]. Moreover, in [2], the Her2 level was 92% (inactive). Also, the differential viability (reversal) in experiment [6] (H69AR cells + 2 uM doxorubicin) was 7.54% (inactive). Besides, the inhibition is -0.64% (inactive) in experiment [7], 1.67% (inactive) in [8] and 1.47% (inactive) in experiment [14]. The figures for the growth inhibition in [9] and in experiment [10] were -6.1% (inactive) and -4.26% (inactive), respectively. Also, the viability increase in [11] was -3.8% (inactive). In experiment [15], the RAM network inhibition is 6.5% (inactive).

For `COc1ccc2[nH]c(C)c(CCN3C(=O)OC(C)(C)C3(C)O)c2c1` (stereo not given), the viability in experiment [1] is 100%; in experiment [3], 100% (inactive); in [4] it was 102% (inactive); in experiment [5] it was 81.5% (inactive); in [6] (setting [16]), 91.9%; in experiment [6] (setting [17]) it was 81.5%. Further, the viability was 107% (inactive) in [12] and 96.4% (inactive) in [13]. The Her2 level in experiment [2] is 108% (inactive). In experiment [6] (H69AR cells + 2 uM doxorubicin), the differential viability (reversal) is -10.4% (inactive). The inhibition in experiment [7] is -5.73% (inactive); in [8], -6.67% (inactive); in experiment [14], 1.92% (inactive). Further, the growth inhibition is 4.92% (inactive) in [9] and -5.26% (inactive) in experiment [10]. Further, the viability increase in [11] is -1.56% (inactive). Also, the RAM network inhibition in experiment [15] was 2.87% (inactive).

The values above are taken from PubChem BioAssay.
